This is one part of a sample in which hits are shown more often than they occur.
Tgondii IFNg – T. gondii growth inhibition under IFN-gamma. Toxoplasma gondii growth in IFN-gamma-treated host cells; stronger effect = lower value. activity change, negative = inhibition, % (concentration not given with the values). 3.8% of 69,000 active. AID 1259416; in the data active = activity change below about -70%, passing the limit was not always enough;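 also: host cells are HeLa cells infected with Toxoplasma gondii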
Large screens that a line does not name were inactive; ! = not confirmed by another sample.

COc1ccc2c3c(n(C)c2c1)[C@@H](CO)N(C(=O)Nc1ccc(F)cc1)CC31CCN(Cc2ccccn2)CC1	none
CC(C)(C)N1CCC(c2ccccc2)(c2ccccc2)CC1	none
CC(=O)O[C@H]1C(=O)[C@@]2(C)[C@H]([C@H](OC(=O)c3ccccc3)[C@]3(O)C[C@H](OC(=O)[C@H](O)C(NC(=O)c4ccccc4)c4ccccc4)C(C)=C1C3(C)C)[C@]1(OC(C)=O)CO[C@@H]1C[C@@H]2O (stereo partly drawn)	Tgondii IFNg -95.5
CCS(=O)(=O)N1C[C@H](OCCCn2cccn2)[C@@H]2OCCC[C@@H]21	none
O=C(Nc1cccc(Cl)c1)c1nc(Nc2ccccc2)c2ccccc2n1	none
NCCc1n[nH]c(=O)n1CCc1ccccc1	none
CCN1c2ccc(C)cc2C(=O)NC12CCN(C(=O)c1ccccc1F)CC2	none
CC(C)c1cc(C2CCN(C(=O)[C@H]3CCCO3)CC2)[nH]n1	none
CN(C)C(=O)N1C[C@@H](OCc2cccnc2)[C@@H]2OCCC[C@@H]21	none
COc1ccc(C(=O)Nc2ccc(-c3nc(Cn4nc(C)cc4C)c(C)o3)cc2)cc1	Tgondii IFNg -92
O=C(NCCc1csc(-c2ccc(F)cc2)n1)c1cccc(C(F)(F)F)c1	none
CN1C(=O)c2cc(NC(=O)NCc3ccccc3)ccc2OC[C@H]2O[C@H](CC(=O)NCC3CCCCC3)CC[C@H]21	none
C[C@@H]1CN([C@@H](C)CO)C(=O)c2cc(NS(=O)(=O)c3ccc(Cl)cc3)ccc2O[C@@H](C)CCCCO[C@H]1CN(C)Cc1ccncc1	none
Cc1cc(C)n(Cc2nc(-c3ccc(NC(=O)c4ccc(F)c(F)c4)cc3)oc2C)n1	none
Cc1cccc(-c2nc(CCNC(=O)c3c(F)cccc3F)cs2)c1	none
CCc1ccc(C(=O)Nc2ccc(-c3nc(Cn4nc(C)cc4C)c(C)o3)cc2)cc1	none
Cc1cc(C(=O)N2CCCC(c3ccc(Cc4ccc(Cl)cc4)cn3)C2)nc(N(C)C)n1 (stereo not drawn)	Tgondii IFNg -90
Cc1cc(C(=O)Nc2ccc3c(c2)CCC(=O)N3)no1	none
Cc1c(-c2ccccc2)nnn1-c1cc(Cl)cc(Cl)c1	none
COc1ccc(-c2nc3c(s2)CN(S(=O)(=O)c2ccccc2Cl)CC3)cc1	Tgondii IFNg -85.9
CCO[C@H]1CC2CC1CN2C(=O)Cc1cccc(F)c1 (stereo partly drawn)	none
O=c1cc(N2CCNCC2)oc2c(-c3ccccc3)cccc12	Tgondii IFNg -85!
CC(=O)N1CC2(CCN(C(=O)C(C)C)CC2)C2(CCN(C)C2=O)C1 (stereo not drawn)	none
Cc1oc(C2CCN(C(=O)c3ccc(F)cc3Cl)CC2)nc1C(=O)N1CCCC1	none
Cc1ccc(Cl)cc1NC(=O)Cn1c(=O)cc(C(=O)N2CCCCC2)c2ccccc21	none
N#Cc1c(N)oc(-c2ccccc2)c1-c1ccccc1	none
COc1cc(C(=O)Nc2ccccc2-c2nc3ccccc3s2)cc(OC)c1OC	Tgondii IFNg -90
COc1cccc(CNC(=O)c2c(O)c3ccccc3n(-c3ccccc3)c2=O)c1	none
CCCn1cnnc1CN(C)Cc1cc2n(n1)CCNC2	none
CCN1c2cc(C)ccc2-n2cccc2C12CCN(S(=O)(=O)c1ccccc1Cl)CC2	Tgondii IFNg -78
COc1ccc(CCCNC(=O)c2ccc(N3CC(O)C3)nc2)cc1	none
COc1ccc2[nH]c(=O)c(CNc3c(C)cc[nH]c3=O)cc2c1	none
CCCNC(=O)c1ccc2onc(-c3coc(-c4cccs4)n3)c2c1	none
FC(F)(F)c1cc(Oc2ccccc2)ncc1-c1nnc(-c2ccccc2Cl)o1	none
Cc1cccc(-c2nc(CSc3nc4c(c(=O)[nH]3)CN(Cc3ccccc3)CC4)c(C)o2)c1	none
CN(Cc1ccoc1)c1ccc(-c2nccn2C)nn1	none
CCOC(=O)c1c(C)oc2cc(Br)c(OC(C)C(=O)OCC)cc12 (stereo not drawn)	none
COc1ccccc1CNc1nc(-c2nnc(-c3cccc(C)c3)o2)nc2ccccc12	Tgondii IFNg -90
CCOc1ccc(NC(=O)c2nc(Nc3ccccc3)c3ccccc3n2)cc1	none
COc1ccc(C2c3[nH]c4ccccc4c3CCN2C(=O)c2ccncc2)cc1 (stereo not drawn)	none
CCCOC(=O)Nc1cc(OC)c(Cl)cc1OC	none
COc1ccc(C(=O)Nc2cccc(-c3nc4ccccc4[nH]3)c2)cc1	none
COC(=O)c1cc(C(=O)OC)c(=O)[nH]c1C	none
C/C(=N\N=C1\NC(=O)C(CC(=O)Nc2ccc(Cl)cc2)S1)c1ccco1 (stereo not drawn)	none
O=C(NCCc1csc(-c2ccc(F)cc2)n1)c1cccc(Br)c1	Tgondii IFNg -87

Screening results: PubChem, Broad Institute
